CSC inhib: cancer stem cell inhibition; cancer stem cell-like cells viability, luminescence; inhibition, % at 7.5 µM; 1.1% of 300,000 active; in the data active means inhibition above about 75%; inconclusive means no clear call, values can overlap the other calls; tested in HMLE shEcad cells
Beta cell apopt: blocks beta cell apoptosis; AID 435005; 0.8% of 300,000 active; protection from apoptosis, % (test concentration not listed); INS-1E cytokine-induced death, ATP luminescence, 48 h; percent of positive-control rescue, neutral wells zero;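 active means Every replicate reaches about 75%, or at least half do and their mean reaches it too, limit read from the data; inconclusive means At least half of replicates reach the limit but their mean does not; inactive means Under half of replicates reach the limit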;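 further: higher means more ATP so stronger rescue from cytokine killing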
Shn3 3UTR inh: reduces Shn3 3'UTR luciferase signal in osteoblasts; Clone20 osteoblast Shn3 3'UTR firefly luciferase, 24 h; AID 588674; inhibition, % at 12.5 µM; 0.52% of 360,000 active;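 active means mean inhibition of at least 75% with every replicate also reaching 75%; inconclusive means mean inhibition at least 75% but some replicate below; inactive means mean inhibition below 75%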
Gli-Sufu antag: Gli-Sufu pathway antagonism; 0.74% of 340,000 active; Sufu-KO-LIGHT fibroblasts, Gli luciferase reporter luminescence; inhibition, % at 5 µM;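 active means inhibition above about 55%, limit read from the data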
PAX8 reporter: PAX8 transcriptional activity inhibition. RMG-I TPO-luciferase reporter, SteadyGlo, 24 h. inhibition, % at 12.6 µM. 1.2% of 360,000 active;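 active means mean replicate inhibition at least 60% with every replicate also reaching 60%; inconclusive means only one of the two criteria is met; inactive means mean below 60% and not all replicates reaching 60%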;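 further: luciferase light reporting Pax8 driven TPO promoter activity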
Mdm2-MdmX inh: disrupts the human Mdm2-MdmX interaction. SaOS-2 split-luciferase Mdm2/MdmX complementation, luminescence. inhibition, % at 8 µM. O15151+Q00987. 3% of 330,000 active;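 active means inhibition of at least 50% at 8 µM in the primary screen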
Mdm2-MdmX conf: human Mdm2/MdmX binding inhibition, confirmed; shares compounds with Mdm2-MdmX inh; inhibition, % at 8 µM; 55% of 10,000 active; luminescent assay; in the data active means inhibition above about 40%
FLuc counter: counter-screen for Mdm2/MdmX inhibitors: full-length luciferase; shares compounds with Mdm2-MdmX inh; SaOS-2 full-length luciferase counterscreen, luminescence; inhibition, % at 8 µM; 77% of 6,200 active; AID 504607;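 active means mean inhibition at 8 µM reaching about 37%, which flags the compound as non-specific, limit read from the data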;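 further: p53-null SaOS-2 cells with luciferase driven by a doxycycline-inducible promoter; compound on cells about two nights before reading with doxycycline added after day one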
Hits are given with their value; 0 = inactive; ? = inconclusive; - = no result given. The list is not random: actives were taken first. Their share in the collection is about 4%.

SMILES | CSC inhib | Beta cell apopt | Shn3 3UTR inh | Gli-Sufu antag | PAX8 reporter | Mdm2-MdmX inh | Mdm2-MdmX conf | FLuc counter
c1ccc(C2(CN3CCNC[C@H]3Cc3cccc4ccccc34)CC2)cc1 | 0 | 0 | 0 | 0 | 0 | 53 | 0 | 91
C[C@@H]1CN([C@H](C)CO)C(=O)Cc2cc(NC(=O)Nc3ccc(F)cc3)ccc2O[C@H]1CN(C)CC1CC1 | - | - | - | - | 0 | - | - | -
O=C(NNC1=C(C(=O)C(F)(F)F)CCC1)c1cccc(Cl)c1 | 113 | 0 | 0 | 0 | - | 61 | 0 | 65
COc1cc2c(=O)n(Cc3ccco3)c(=O)n(CC(=O)c3cccc(Br)c3)c2cc1OC | 0 | 0 | - | 0 | - | 50 | 0 | -
O=C(Cc1ccncc1)NCC[C@@H]1CC[C@@H](NC(=O)C2CCCC2)[C@@H](CO)O1 | - | - | - | - | 0 | - | - | -
COc1ccc2cc1Oc1ccc(cc1)C[C@H]1c3c(cc(OC)c4c3Oc3c(ccc5c3[C@H](C2)N(C)CC5)O4)CCN1C | 105 | 122 | 0 | 0 | - | 100 | 42 | 0
C(=N\Nc1nc(-c2cccnc2)nc2ccccc12)/c1ccccc1 | 0 | 0 | 0 | 0 | 0 | 0 | - | -
O=C(Nc1nc(-c2ccccn2)cs1)c1cc(Cl)ccc1[N+](=O)[O-] | 94 | 93 | 97 | 65 | 80 | 83 | 75 | 0
CCOc1ccccc1C1c2[nH]c3ccccc3c2C[C@H]2C(=O)N(C3CCN(Cc4ccccc4)CC3)CC(=O)N12 (stereo partly specified) | 0 | 0 | 0 | 0 | 0 | 62 | 51 | 67
O=C(CSc1nnnn1-c1ccc(Cl)cc1)Nc1cccnc1Cl | - | 0 | 0 | 0 | 0 | 0 | - | -
Cn1nc(-c2ccc(Cl)cc2)c2cc(C(=O)NC3CC3)sc21 | 0 | 0 | 0 | 0 | 0 | 59 | 0 | -
COc1cc2c(c(OC)c1OC)-c1ccc(NC(=O)c3ccc(F)cc3)c(=O)cc1[C@@H](NC(C)=O)CC2 | 0 | 0 | 0 | 0 | 0 | 61.7 | 52.0 | 78.0
O=C(CCN1C(=O)/C(=C/c2ccccc2Cl)SC1=S)N1CCOCC1 | 0 | - | 0 | 0 | 0 | 0 | - | -
O=S(=O)(NCC[C@@H]1CC[C@H](NS(=O)(=O)c2ccccc2Cl)[C@H](CO)O1)c1ccc(Cl)cc1 | - | - | - | - | 0 | - | - | -
C[C@@H]1CN([C@H](C)CO)C(=O)c2cc(N(C)C)ccc2O[C@@H](C)CCCCO[C@H]1CN(C)C(=O)CCC(F)(F)F | - | - | - | - | 0 | - | - | -
COc1ccc(Nc2nc(CN3CCOCC3)nc3sc4c(c23)CCC(C)C4)cc1OC (stereo unspecified) | 0 | 0 | - | - | - | 0 | - | -
Cc1cccc(C)c1NC(=O)COC(=O)c1cccc2c1C(=O)c1ccccc1C2=O | 0 | 0 | 0 | 0 | 0 | 59 | 0 | 77
CC(NC(=O)c1ccc(CS(C)(=O)=O)cc1)c1ccc(-n2ccnc2)cc1 (stereo unspecified) | 0 | 0 | 0 | 0 | 0 | 0 | - | -
CC(=O)OCCCNc1cc(Sc2ccc(C)cc2)c2nonc2c1[N+](=O)[O-] | 0 | 0 | 95 | 0 | 0 | 54 | 59 | 68
Cc1nnsc1-c1onc(C)c1C(=O)Nc1cc(Cl)cc(Cl)c1 | 0 | 76.8 | 0 | 0 | 0 | 75.8 | 0 | -
CC(C)NC(=O)Nc1ccc2c(c1)CC(=O)N([C@@H](C)CO)C[C@H](C)[C@@H](CN(C)CC1CC1)O2 | - | - | - | - | 0 | - | - | -
O=C(Nc1ccc(-c2nc3ncccc3o2)cc1)c1ccc([N+](=O)[O-])o1 | 0 | 0 | 97 | 0 | 0 | 55 | 49 | 54
C[C@@H]1CN([C@H](C)CO)C(=O)c2cc(NC(=O)Nc3ccc4c(c3)OCO4)ccc2O[C@H]1CN(C)C(=O)Nc1ccc(F)cc1 | - | - | - | - | 0 | - | - | -
Cc1cc(C)c2nc(C)cc(N/N=C/c3ccc(O)cc3)c2c1 | 103 | - | 0 | 0 | 94 | 98 | 100 | 50
CCS(=O)(=O)c1ncc(Cl)c(C(=O)Nc2ccc(S(=O)(=O)N3CCC(C)CC3)cc2)n1 | 118 | 108 | 99 | 0 | 100 | 100 | 100 | 52
SMILES | CSC inhib | Beta cell apopt | Shn3 3UTR inh | Gli-Sufu antag | PAX8 reporter | Mdm2-MdmX inh | Mdm2-MdmX conf | FLuc counter
Oc1ccc2ccccc2c1N=Nc1ccccn1 | 105 | 95 | 95 | 0 | - | 63 | 74 | 0
CC(=O)Oc1cc2c(cc1Cl)C1(CC(c3ccccc3Cl)O2)CC(C)(C)NC(=S)N1 (stereo unspecified) | 0 | 0 | 0 | 0 | 0 | 56 | 0 | -
COc1ccc2nc(-c3ccccn3)[nH]c2c1 | 0 | 0 | 0 | 0 | 0 | 0 | - | -
CCOC(=O)N1CCN(C(=O)c2ccc3c(=O)n(-c4ccc(OC)cc4)c(=S)[nH]c3c2)CC1 | 0 | 0 | 0 | 0 | 0 | 69 | 0 | -
O=C(C1CCCC1)N1C[C@H]2[C@@H](c3ccccc31)[C@@H](CO)N2C(=O)Cc1ccccn1 | - | - | - | - | 0 | - | - | -
C[C@H]1CCCCO[C@@H](CN(C)C(=O)NC2CCCCC2)[C@@H](C)CN([C@@H](C)CO)C(=O)c2cc(NS(=O)(=O)c3cn(C)cn3)ccc2O1 | - | - | - | - | 0 | - | - | -
COc1ccccc1NC(=O)N[C@H]1C=C[C@H](CC(=O)N2CCC(Cc3ccccc3)CC2)O[C@@H]1CO | - | - | - | - | 0 | - | - | -
C[C@@H]1CN([C@@H](C)CO)C(=O)c2cc(C#Cc3cccnc3)cnc2O[C@@H]1CN(C)S(=O)(=O)c1ccccc1F | - | - | - | - | 0 | - | - | -
C[C@@H]1CN([C@H](C)CO)C(=O)c2cc(C#CCN(C)C)cnc2O[C@H]1CN(C)C(=O)NC1CCCCC1 | - | - | - | - | 0 | - | - | -
CO[C@H]1CN(C)C(=O)c2cc(NC(=O)c3cccc(F)c3)ccc2OC[C@H](C)N(CC2CC2)C[C@H]1C | - | - | - | - | 0 | - | - | -
CNC[C@@H]1OCCCC[C@H](C)Oc2ccc(NC(=O)Cc3ccccc3)cc2C(=O)N([C@@H](C)CO)C[C@@H]1C | - | - | - | - | 0 | - | - | -
COc1ccc(Nc2oc(COc3ccc(C)cc3)nc2C#N)cc1 | 0 | 0 | 0 | 0 | - | 59.1 | 73.6 | 60.6
CO[C@H]1CC[C@@H]2CCN(C)C(=O)C[C@@H](c3ccccc3)CN(C)C(=O)c3cccc(C#N)c3OC[C@@H]1O2 | - | - | - | - | 0 | - | - | -
COc1cc(C(=S)N2CCN(c3cccc(Cl)c3)CC2)ccc1O | 0 | 0 | 0 | 0 | 0 | 55 | 55 | 51
Cc1ccc(S(=O)(=O)Nc2ccc3c(c2)C(=O)N([C@@H](C)CO)C[C@H](C)[C@@H](CN(C)S(=O)(=O)c2ccc(C)cc2)OCCCC[C@@H](C)O3)cc1 | - | - | - | - | 0 | - | - | -
O=C(C#Cc1cccc([N+](=O)[O-])c1)c1ccccc1 | 0 | 0 | 93 | - | - | 73 | 63 | 52
COc1cc2oc3ccc(C#Cc4ccc(N)cc4)cc3c(=O)c2cc1OC | 0 | - | 0 | 0 | 0 | - | - | -
Cc1ccc(S(=O)(=O)N[C@@H]2CC[C@@H](CCn3cc(C4CCCC4)nn3)O[C@@H]2CO)cc1 | - | - | - | - | 0 | - | - | -
C[C@H]1CCCCO[C@@H](CN(C)C(=O)Nc2ccc(C(F)(F)F)cc2)[C@@H](C)CN([C@@H](C)CO)C(=O)c2cc(NC(=O)Nc3ccc(C(F)(F)F)cc3)ccc2O1 | - | - | - | - | 0 | - | - | -

High-throughput results deposited in PubChem BioAssay by several laboratories.
